Measured values published in PubChem BioAssay AID1159580 (chemical genetic matrix, 2015).
About 2,000 (36%) of roughly 5,500 compounds were called active. Roughly 18% stayed inconclusive and do not appear here. Cut-off read from the data, not from the text of the source: active = normalized growth mostly below about 0.91 (no sharp cut-off); inconclusive = no clear call, values can overlap the other calls; inactive = mostly above about 0.92. The list shows a part of the results.

Test: chemical genetic growth profiling, strain panel (AID 1159580);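 note: tested at 20 µM; growth read once vehicle control cultures reached saturation at 30 °C; 1 = growth at the plate median or of vehicle wells; lower values mean less growth of the strain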
Conditions: growth OD
[1] = S. cerevisiae deletion strains, locus YDL101C, strain DUN1, hits give low values
[2] = S. cerevisiae deletion strains, locus YHR030C, strain SLT2, hits give low values
[3] = S. cerevisiae deletion strains, locus YAL013W, strain DEP1, hits give low values
[4] = S. cerevisiae deletion strains, locus YBR229C, strain ROT2, hits give low values
[5] = S. cerevisiae deletion strains, locus YCL061C, strain MRC1, hits give low values
[6] = S. cerevisiae deletion strains, locus YDL134C, strain PPH21, hits give low values
[7] = S. cerevisiae deletion strains, locus YDR150W, strain NUM1, hits give low values
[8] = S. cerevisiae deletion strains, locus YEL061C, strain CIN8, hits give low values
[9] = S. cerevisiae deletion strains, locus YGR078C, strain PAC10, hits give low values
[10] = S. cerevisiae deletion strains, locus YHR087W, strain rtc3, hits give low values
[11] = S. cerevisiae deletion strains, locus YJL187C, strain SWE1, hits give low values
[12] = S. cerevisiae deletion strains, locus YJR043C, strain POL32, hits give low values
[13] = S. cerevisiae deletion strains, locus YJR075W, strain HOC1, hits give low values
[14] = S. cerevisiae deletion strains, locus YLR039C, strain RIC1, hits give low values
[15] = S. cerevisiae deletion strains, locus YLR058C, strain SHM2 (second series), hits give low values
[16] = S. cerevisiae deletion strains, locus YLR085C, strain ARP6, hits give low values
[17] = S. cerevisiae deletion strains, locus YLR262C, strain YPT6, hits give low values
[18] = S. cerevisiae deletion strains, locus YML094W, strain GIM5, hits give low values
[19] = S. cerevisiae deletion strains, locus YMR219W, strain ESC1, hits give low values
[20] = S. cerevisiae deletion strains, locus YMR307W, strain GAS1, hits give low values
[21] = S. cerevisiae deletion strains, locus YNL153C, strain GIM3, hits give low values
[22] = S. cerevisiae deletion strains, locus YNL298W, strain CLA4 (second series), hits give low values
[23] = S. cerevisiae deletion strains, locus YNL322C, strain KRE1, hits give low values
[24] = S. cerevisiae deletion strains, locus YNR030W, strain Alg12, hits give low values
[25] = S. cerevisiae deletion strains, locus YPL055C, strain LGE1, hits give low values
[26] = S. cerevisiae deletion strains, locus YPL241C, strain CIN2, hits give low values
[27] = S. cerevisiae deletion strains, locus YPR135W, strain CTF4, hits give low values
[28] = S. cerevisiae deletion strains, locus YGR229C, strain SMI1, hits give low values

Measured: normalized growth

COCCOc1ccccc1NC(=S)SCCSC(=S)Nc1ccccc1OCCOC
inactive: S. cerevisiae deletion strains, locus YAR019C, strain CDC15, hits give low values 0.988 | S. cerevisiae deletion strains, locus YBL105C, strain PKC1, hits give low values 0.978 | S. cerevisiae deletion strains, locus YBR135W, strain CKS1, hits give low values 0.978 | S. cerevisiae deletion strains, locus YBR136W, strain MEC1, hits give low values 0.977 | S. cerevisiae deletion strains, locus YBR160W, strain CDC28, hits give low values 0.979 | S. cerevisiae deletion strains, locus YDL017W, strain CDC7, hits give low values 0.98 | S. cerevisiae deletion strains, locus YDL028C, strain MPS1, hits give low values 0.98 | [1] 0.973 | S. cerevisiae deletion strains, locus YDL108W, strain KIN28, hits give low values 0.97 | S. cerevisiae deletion strains, locus YDL132W, strain cdc53, hits give low values 0.976 | S. cerevisiae deletion strains, locus YDL214C, strain PRR2, hits give low values 0.911 | S. cerevisiae deletion strains, locus YDR052C, strain DBF4, hits give low values 0.981 | S. cerevisiae deletion strains, locus YDR054C, strain cdc34, hits give low values 0.976 | S. cerevisiae deletion strains, locus YDR226W, strain ADK1, hits give low values 0.969 | S. cerevisiae deletion strains, locus YDR477W, strain SNF1, hits give low values 0.955 | S. cerevisiae deletion strains, locus YER123W, strain YCK3, hits give low values 0.883 | S. cerevisiae deletion strains, locus YER133W, strain GLC7, hits give low values 0.938 | S. cerevisiae deletion strains, locus YFL009W, strain cdc4, hits give low values 0.976 | S. cerevisiae deletion strains, locus YFL029C, strain CAK1, hits give low values 0.981 | S. cerevisiae deletion strains, locus YFR003C, strain YPI1, hits give low values 0.977 | S. cerevisiae deletion strains, locus YFR019W, strain FAB1, hits give low values 0.945 | S. cerevisiae deletion strains, locus YFR028C, strain CDC14, hits give low values 0.988 | S. cerevisiae deletion strains, locus YGR040W, strain KSS1, hits give low values 0.938 | S. cerevisiae deletion strains, locus YGR052W, strain FMP48, hits give low values 1 | S. cerevisiae deletion strains, locus YGR092W, strain DBF2, hits give low values 0.933 | [2] 1.15 | S. cerevisiae deletion strains, locus YHR079C, strain IRE1, hits give low values 1.03 | S. cerevisiae deletion strains, locus YHR082C, strain KSP1, hits give low values 1.01 | S. cerevisiae deletion strains, locus YHR205W, strain SCH9, hits give low values 0.936 | S. cerevisiae deletion strains, locus YIL147C, strain SLN1, hits give low values 0.97 | S. cerevisiae deletion strains, locus YJL095W, strain BCK1, hits give low values 1.03 | S. cerevisiae deletion strains, locus YJL128C, strain PBS2, hits give low values 0.941 | S. cerevisiae deletion strains, locus YJL157C, strain FAR1, hits give low values 0.924 | S. cerevisiae deletion strains, locus YJR016C, strain ILV3, hits give low values 0.987 | S. cerevisiae deletion strains, locus YJR066W, strain TOR1 (second series), hits give low values 0.899 | S. cerevisiae deletion strains, locus YJR066W, strain TOR1, hits give low values 1.03 | S. cerevisiae deletion strains, locus YKL048C, strain ELM1, hits give low values 0.944 | S. cerevisiae deletion strains, locus YKL067W, strain YNK1, hits give low values 0.937 | S. cerevisiae deletion strains, locus YKL101W, strain HSL1, hits give low values 0.931 | S. cerevisiae deletion strains, locus YKL193C, strain SDS22, hits give low values 0.985 | S. cerevisiae deletion strains, locus YKL203C, strain TOR2, hits give low values 1.02 | S. cerevisiae deletion strains, locus YLR113W, strain HOG1, hits give low values 0.931 | S. cerevisiae deletion strains, locus YLR133W, strain CKI1, hits give low values 0.947 | S. cerevisiae deletion strains, locus YLR403W, strain SFP1, hits give low values 0.944 | S. cerevisiae deletion strains, locus YML070W, strain DAK1, hits give low values 0.902 | S. cerevisiae deletion strains, locus YMR001C, strain CDC5, hits give low values 0.981 | S. cerevisiae deletion strains, locus YMR205C, strain PFK2 (second series), hits give low values 0.939 | S. cerevisiae deletion strains, locus YMR277W, strain FCP1, hits give low values 0.984 | S. cerevisiae deletion strains, locus YNL006W, strain LST8, hits give low values 0.983 | S. cerevisiae deletion strains, locus YNL020C, strain ARK1, hits give low values 0.931 | S. cerevisiae deletion strains, locus YNL161W, strain CBK1, hits give low values 0.984 | S. cerevisiae deletion strains, locus YNL183C, strain NPR1, hits give low values 1.01 | S. cerevisiae deletion strains, locus YNL207W, strain RIO2, hits give low values 0.993 | S. cerevisiae deletion strains, locus YNL222W, strain SSU72, hits give low values 0.972 | S. cerevisiae deletion strains, locus YNL307C, strain MCK1 (second series), hits give low values 0.946 | S. cerevisiae deletion strains, locus YOL078W, strain AVO1, hits give low values 0.98 | S. cerevisiae deletion strains, locus YOL136C, strain PFK27, hits give low values 0.918 | S. cerevisiae deletion strains, locus YOR061W, strain CKA2, hits give low values 0.92 | S. cerevisiae deletion strains, locus YOR119C, strain RIO1, hits give low values 0.991 | S. cerevisiae deletion strains, locus YOR231W, strain MKK1, hits give low values 1 | S. cerevisiae deletion strains, locus YOR329C, strain SCD5, hits give low values 0.981 | S. cerevisiae deletion strains, locus YPL031C, strain PHO85, hits give low values 0.949 | S. cerevisiae deletion strains, locus YPL153C, strain RAD53, hits give low values 0.928 | S. cerevisiae deletion strains, locus YPL204W, strain HRR25, hits give low values 0.945 | S. cerevisiae deletion strains, locus YPL209C, strain IPL1, hits give low values 0.978 | S. cerevisiae deletion strains, locus YPL256C, strain CLN2, hits give low values 0.991 | S. cerevisiae deletion strains, locus YPR025C, strain CCL1, hits give low values 0.982 | S. cerevisiae deletion strains, locus YPR106W, strain ISR1, hits give low values 0.98 | S. cerevisiae deletion strains, locus YPR111W, strain DBF20, hits give low values 0.977 | S. cerevisiae deletion strains, strain NNK1, hits give low values 0.981 | S. cerevisiae deletion strains, strain TSCII, hits give low values 0.99

CCOC(=O)c1c(C)csc1N
inactive: [3] 0.99 | [4] 0.999 | [5] 0.996 | [1] 0.998 | [6] 1.01 | [7] 1.01 | [8] 0.987 | [9] 0.983 | [2] 0.98 | [10] 1.01 | [11] 1 | [12] 1.01 | [13] 0.997 | [14] 1 | [15] 1.01 | [16] 0.983 | [17] 1.02 | [18] 0.984 | [19] 1.01 | S. cerevisiae deletion strains, locus YMR263W, strain SAP30, hits give low values 1.02 | [20] 0.9 | [21] 1 | [22] 0.967 | [23] 0.993 | [24] 0.984 | [25] 1.03 | [26] 0.972 | [27] 1.02

CCOC(=O)c1c(-c2ccc(F)cc2)csc1N
inactive: [1] 0.986 | [7] 0.986 | [9] 0.93 | [12] 0.957 | [21] 0.941 | [23] 0.95
active: [3] 0.879 | [4] 0.905 | [5] 0.889 | [6] 0.887 | [8] 0.746 | [28] 0.928 | [2] 0.175 | [10] 0.858 | [11] 0.903 | [13] 0.86 | [14] 0.437 | [15] 0.897 | [16] 0.508 | [17] 0.438 | [18] 0.798 | [19] 0.93 | [22] 0.782 | [24] 0.842 | S. cerevisiae deletion strains, locus YOL006C, strain TOP1, hits give low values 0.479 | [25] 0.754 | [26] 0.807 | [27] 0.435 | S. cerevisiae strains, strain wild type, hits give low values 0.82

CCOC(=O)Nc1ccc(NCc2ccc(F)cc2)nc1N
inactive: [3] 1.02 | S. cerevisiae deletion strains, locus YAL040C, strain CLN3, hits give low values 1.01 | S. cerevisiae deletion strains, locus YCL061C, strain MRC1 (second series), hits give low values 1 | [7] 0.991 | S. cerevisiae deletion strains, locus YDR363W, strain ESC2, hits give low values 1.02 | S. cerevisiae deletion strains, locus YER002W, strain NOP16, hits give low values 1 | [28] 1.07 | [13] 1.01 | [20] 0.994 | S. cerevisiae deletion strains, locus YNL128W, strain TEP1, hits give low values 0.993 | S. cerevisiae deletion strains, locus YNL175C, strain NOP13, hits give low values 1.01 | S. cerevisiae deletion strains, locus YNL197C, strain WHI3, hits give low values 1.01 | S. cerevisiae deletion strains, locus YNL224C, strain SQS1, hits give low values 1.04 | [23] 1.01 | S. cerevisiae deletion strains, locus YOR083W, strain WHI5 (second series), hits give low values 1.03 | [25] 1.02
